Assay results from PubChem BioAssay AID2012 (Sanford-Burnham Center for Chemical Genomics, 2009).
The campaign covered roughly 290,000 compounds. About 2,700 (0.93%) were called active. No rule for the calls is given here. For the sample, actives were picked, then their nearest neighbours and some compounds at random.

Molecular target: Eukaryotic translation initiation factor 4H (Homo sapiens) (UniProt Q15056)
Experiment: human eIF4H binding inhibitors, primary screen, translation initiation inhibitor project, biochemical, uHTS, fluorescence polarization (AID 2012);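 also: calls also rest on retests at 20 µM and on dose response follow-up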
Conditions: eIF4H fluorescence polarization binding assay, stronger effect = higher value

Structure (SMILES) | inhibition (at 35 µM) | inhibition (confirmation average, at 20 µM) [%]
Cc1ccc(CN2CCN(c3ncccn3)CC2)c(C)c1 | 17.4% (inactive) | –
O=C(NCCCn1ccnc1)C(=O)NCC1OCCN1S(=O)(=O)c1cc(F)ccc1F (centres undefined) | 86.5% (active) | –
COc1ccccc1-n1c(-c2cc(-c3ccco3)[nH]n2)n[nH]c1=S | 58% (active) | 74
COc1ccc(-c2csc(NC3OC(=O)c4ccccc43)n2)cc1 (centres undefined) | 2.1% (inactive) | –
O=C(Nc1ccccc1)C1CCN(C(=O)c2ccc(Br)cc2)CC1 | -11% (inactive) | –
CCOc1ccccc1/C=c1\sc2nc(-c3ccco3)nn2c1=O | 81.8% (active) | –
CC(=O)NCCNC(=O)c1cc(-c2cccc3ccccc23)nc2ccccc12 | 0.8% (inactive) | –
COCCn1cnc2c1c(=O)n(CC(=O)NN)c(=O)n2Cc1ccccc1 | -8.7% (inactive) | –
COc1ccc(CCNC(=O)CN(C)S(=O)(=O)c2ccc3nc(C)sc3c2)cc1OC | -3% (inactive) | –
COc1ccc(CCNC(=O)C(=O)NCC2OCCN2S(=O)(=O)c2cccs2)cc1OC (centres undefined) | -4.1% (inactive) | –
O=C(NC1CCCC1)C(=O)c1c[nH]c2ccccc12 | -6.1% (inactive) | –
Cc1ccc(N2C(=O)C3C4C=CC(CC4)C3C2=O)cc1Br (centres undefined) | -2.9% (inactive) | –
Cc1ccc(S(=O)(=O)N2CCC(Oc3ccc(-n4cnnn4)cc3)CC2)cc1 | 1.6% (inactive) | –
Oc1ccc(-c2cccc(-c3ccc(O)cc3)c2)cc1 | 2% (inactive) | –
O=C(O)c1cccc(N2C(=O)Nc3ccccc3N2O)c1 | 1% (inactive) | –
COc1ccccc1C(=O)N/C(=C/c1ccc2c(c1)OCO2)C(=O)Nc1cccc(C(=O)O)c1 | -11.5% (inactive) | –
CCOC(=O)C(Cc1ccccc1)NC(=O)CCC(=O)c1ccc(OC)cc1 (centres undefined) | -3.3% (inactive) | –
CN1CCc2nc(SC(C(=O)O)c3ccccc3)c(C#N)c(-c3cccs3)c2C1 (centres undefined) | 76.7% (active) | –
CCN(CC)C(=O)CSC(Nc1cccc(F)c1)=C(C#N)C#N | 63% (active) | 56.7
O=C(c1cc(S(=O)(=O)N2CCOCC2)ccc1Cl)N1CCOCC1 | -2.4% (inactive) | –
Cc1ccc(CCC(=O)Nc2ncc(Cc3cc(Cl)ccc3Cl)s2)o1 | 1.5% (inactive) | –
CCN(CC)S(=O)(=O)c1ccc(N2CC(C(=O)NCc3cccnc3)CC2=O)cc1 (centres undefined) | -0.4% (inactive) | –
O=C(c1ccc(Br)o1)N(c1ccccn1)C1CCCCC1 | 55.5% (active) | 99.6
CSc1ccc(/C=N/N2CCN(Cc3ccccc3Cl)CC2)cc1 | 0.6% (inactive) | –
Cc1cccc(N=C2NC(=O)/C(=C/c3cn(C)c4ccccc34)S2)c1 | 2.5% (inactive) | –
COc1cccc(Nc2ncccc2C(=O)O)c1 | -3.4% (inactive) | –
